# The supplement of paper PMC10338343
# ± gives the standard deviation.
# Tested on: MILI (PIWIL2) piRISC loaded with L1MC piRNA (26 nt)
# Experiment: pre-steady-state target cleavage rate (min^-1); guide: L1MC piRNA 5'p-UAACUAAAUACUAUGCAAGCUGUAGG; MIWI and MILI are mouse PIWI proteins and EfPiwi is from a freshwater sponge; tags in brackets are library labels; higher = faster piRNA-guided slicing of the target
# Settings: auxiliary factor: 500 nM mouse GTSF1
# Experimental: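 Cleave-'n-Seq: a library of target RNAs (target site embedded in constant flanks, ACAGCATTCCGCGTTAGTGATATCCG... 5' flank; DNA-blocked outside the site) at 0.1 nM was incubated with 1 nM active mouse MILI or MIWI piRISC (synthetic 5'-monophosphorylated piRNA guide) with or without 500 nM mouse GTSF1 at 33 °C for 1 min to 16 h. Uncleaved targets were sequenced and normalised to non-target controls, and the pooled three trials were fitted to a burst-and-steady-state model to give the pre-steady-state cleavage rate (min^-1; k3 is constrained to at most 1e-4). Sequence is the target site only; target names encode pairing extent (gX:gY) and contiguous / 1-mismatch / 2-mismatch / bulge geometry. Fits with R² ≤ 0 are excluded.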
row,Sequence,pre-steady-state target cleavage rate
1,UCCUGGAACAGCUUGCAUAGUUUUUACAAA,0.00599 ± 0.0038
2,UCCUGGAUGUCGAACCAUAGUAUAUAGUAA,< 0.0001
3,UCCUGGAUGUGCUUGCAUAGUAUUUAGUAUA,0.131 ± 0.019
4,UCCUGGAACAGCUUGCAUAGUAUUUACUUA,0.0894 ± 0.017
5,UCCUGCUACAGCUUCAUAGUAUUUAGUUA,0.231 ± 0.019
6,UCCUGGUACAGCUUGCAUAGCAUUUAGUUA,0.117 ± 0.03
7,UCCUGCUACUCCUUGCAUAGUAUUUAGUAA,0.188 ± 0.023
8,UCCUGCUACAGCUUGCUUUGUAUUUAGUUA,0.183 ± 0.015
9,UCCUGGAACGAGCUUGCAUAGUAUUUAGUUA,0.239 ± 0.024
10,UCCUGGAUGACCUUGCAUAGUAUAUAGUUA,0.167 ± 0.034
11,UCCUCCACAGCUUGCAUAGUAUUUAGUUA,0.248 ± 0.014
12,UCCUGCUACUGCUUGCUUAGUAUUUAGUUA,0.202 ± 0.022
13,UCCUGGUACAGCUAGCAUAGUAUUUAGUUA,0.259 ± 0.017
14,UCCUGGAUGUGCUUGCUUAGUAUUUUGUUA,0.0645 ± 0.017
15,UCCUCCUACAGCUUGCAUAGUAUUUUCUUA,0.126 ± 0.027
16,UCCUCCUACAGCUUGCAAAGUAUUUAGUAA,0.142 ± 0.016
17,UCCUGCUACAGCUUCGAUAGUAUUUAGUAA,0.199 ± 0.03
18,UCCUGGAUCAGCUUGCAUAGAUUUUAGAAA,0.00651 ± 0.0043
19,UCCUGCUACAGCUUGCAUAGUAUUCAGUUA,0.244 ± 0.038
20,UCCUGGAUGUCCUUAGCAUAGUAUUUAGUUA,0.0724 ± 0.016
21,UCCUCCUACUGCUUGCAUAGUAUUUUCAAA,0.0284 ± 0.0085
22,UCCUGGAUCAGCUUGAAUAGUAUUUAGUUA,0.247 ± 0.017

# Same assay, conditions: auxiliary factor: none (no GTSF1)
row,Sequence,pre-steady-state target cleavage rate
1,UCCUGGAUGUCGAACCAUAGUAUAUAGUAA,< 0.0001
2,UCCUGGAUGUCGAACGUAUCUAAUUAGUUA,< 0.0001
3,UCCUGGAACAGCUUGCAUAGUAUUUACUUA,0.003 ± 0.0029
4,UCCUGCUACAGCUUCAUAGUAUUUAGUUA,0.00508 ± 0.0025
5,UCCUGGUACAGCUUGCAUAGCAUUUAGUUA,0.00488 ± 0.0026
6,UCCUGCUACUCCUUGCAUAGUAUUUAGUAA,0.00412 ± 0.002
7,UCCUGCUACAGCUUGCUUUGUAUUUAGUUA,0.00494 ± 0.0021
8,UCCUGGAACGAGCUUGCAUAGUAUUUAGUUA,0.00792 ± 0.0025
9,UCCUGGAUGACCUUGCAUAGUAUAUAGUUA,0.00397 ± 0.0031
10,UCCUCCACAGCUUGCAUAGUAUUUAGUUA,0.00686 ± 0.0018
11,UCCUGCUACUGCUUGCUUAGUAUUUAGUUA,0.00589 ± 0.002
12,UCCUGGUACAGCUAGCAUAGUAUUUAGUUA,0.00964 ± 0.0026
13,UCCUCCUACAGCUUGCAAAGUAUUUAGUAA,0.00404 ± 0.0019
14,UCCUGCUACAGCUUCGAUAGUAUUUAGUAA,0.00274 ± 0.0022
15,UCCUGCUACAGCUUGCAUAGUAUUCAGUUA,0.00294 ± 0.0021
16,UCCUGGAUGUCCUUAGCAUAGUAUUUAGUUA,0.00307 ± 0.0025
17,UCCUGGAUCAGCUUGAAUAGUAUUUAGUUA,0.00991 ± 0.0026
